Source: PubChem BioAssay (National Center for Advancing Translational Sciences (NCATS))
Tau fluor counter – counter-screen for tau fibril formation inhibitors | AID 1463 | tau K18 P301L Alexa594 fluorescence, heparin fibrillization | Potency, µM (doses to about 57.7 µM), without a hit: at the highest dose activity change, negative = decrease | 280,000 compounds, 0.93% hits; note: nearly all actives have a fitted effect of over 55% in size
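Human tau K18 P301L (15 uM unlabeled, 0.24 uM Alexa 594-labeled) in 100 mM sodium acetate pH 7 with 20 uM heparin, 6 hr at 37 C. ThT 30 uM added, 1 hr ambient; Alexa 594 FP and total fluorescence read at 555/632 nm.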
TRb SRC2 PPI – inhibitors of human thyroid hormone receptor beta-SRC2 interaction. P10828. TRbeta-SRC2 peptide binding, fluorescence polarization; receptor liganded with 1 µM T3. Potency, µM (doses to about 106 µM), for inactives: at the top dose activity change, negative = inhibition, usual class: inhibitors. 280,000 compounds, 0.065% hits. AID 1469;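 note: plate controls were bound peptide for no effect and peptide without receptor for full effect; nearly all actives have a fitted effect of over 50% in size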
Target sequence (P10828 whole entry, looked up): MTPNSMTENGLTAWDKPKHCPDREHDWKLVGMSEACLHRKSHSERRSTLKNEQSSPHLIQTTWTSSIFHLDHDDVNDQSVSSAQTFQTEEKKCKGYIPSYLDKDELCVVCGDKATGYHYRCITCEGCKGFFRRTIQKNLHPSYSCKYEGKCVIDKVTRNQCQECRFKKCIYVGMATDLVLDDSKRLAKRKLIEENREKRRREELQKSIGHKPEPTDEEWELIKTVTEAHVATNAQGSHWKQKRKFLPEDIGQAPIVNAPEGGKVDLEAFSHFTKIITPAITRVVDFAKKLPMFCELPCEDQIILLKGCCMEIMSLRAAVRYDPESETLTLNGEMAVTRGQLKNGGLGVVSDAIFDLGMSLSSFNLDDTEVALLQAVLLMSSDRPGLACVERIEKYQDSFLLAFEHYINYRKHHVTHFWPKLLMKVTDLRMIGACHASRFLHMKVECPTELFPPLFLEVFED
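Human TRb ligand-binding domain (0.6 uM) is mixed with 20 nM Texas Red SRC2 peptide and 1 uM T3; after compound addition and 5 hr at ambient temperature, polarization is measured and normalized to unbound and bound controls.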
TexasRed fluor – counter-screen for TRb-SRC2 inhibitors: fluorescence interference; TRb/SRC2 Texas Red total fluorescence interference; Potency, µM (doses to about 106 µM), inactives show at the top dose fluorescence change, negative = quenching; 280,000 compounds, 0.29% hits; AID 1479; active = well fitted curve in either direction with a large enough effect; inconclusive = small, poorly fitted or top-dose-only effect
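Human TRβ ligand-binding domain (0.6 uM) and Texas Red SRC2 peptide (20 nM) in Tris buffer with 1 uM T3 and 5% DMSO were incubated with pinned compound for 5 hr at ambient temperature. Total fluorescence was computed as S + 2P (555/632 nm).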
Tau ThT inhib – blocks human tau fibril formation measured by thioflavin T. AID 1460. Potency, µM (top dose mostly 57.4 µM), for inactives: top-dose activity, negative = inhibition, most hits filed as inhibitors. 270,000 compounds, 2.1% hits. P10636. recombinant tau K18 P301L (four-repeat tau fragment), heparin-induced fibrillization, ThT fluorescence; note: nearly all actives have a fitted effect of over 55% in size
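Heparin-induced (20 uM) aggregation of recombinant human K18 P301L tau, 15 uM unlabeled with 0.24 uM labeled, pH 7 acetate buffer, 6 hr at 37 C with compound. Fibrils quantified by 30 uM ThT fluorescence after 1 hr ambient incubation.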
Tau fibril FP – blocks human tau fibril formation measured by polarization | P10636 | K18 P301L tau heparin fibrillization, Alexa594 FP, 6 h | Potency, µM (highest dose often 57.7 µM), inactives show top-dose activity, negative = inhibition, hits mostly inhibitors | 280,000 compounds, 0.39% hits; note: nearly all actives have a fitted effect of over 55% in size
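Steps: dispense K18 P301L tau (15 uM plus 0.24 uM Alexa 594 tracer, final) in pH 7 sodium acetate; add compound; add heparin (20 uM final); incubate 6 hr, 37 C; add ThT (30 uM final); after 1 hr ambient, read FP.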
Starred values were filed as active, the others as inactive; u = inconclusive; x = not tested or not shown; [ ] = remark or other dose. This is a sample that favours compounds with a hit; in the whole collection about 3.1% have one here. Unless noted, calls come from the whole dose curve; as a rule, active = well fitted curve in the direction sought with a large enough effect; inconclusive = small, poorly fitted or top-dose-only effect, or another doubt; inactive = no such curve, though single readings can be large; an effect the other way counts as inactive or inconclusive. Unless noted, % is set by controls: 0 for no effect and ±100 for the full control effect; potency is the fitted concentration of half-maximal effect.

SMILES	Tau fluor counter	TRb SRC2 PPI	TexasRed fluor	Tau ThT inhib	Tau fibril FP
CCC(O)OCCCOC (stereo unspecified)	x	-5%[201 µM]	-1%[201 µM]	x	x
CS(=O)(=O)c1ccc(C(=O)NCCN2C(=O)S/C(=C\c3cccnc3)C2=O)cc1[N+](=O)[O-]	u	1%	-7%	16µM*	u
Oc1ccc(Nc2nc(-c3ccc(O)cc3)cs2)cc1	14µM*[quencher]	21%	u	6.3µM*	2%
Cc1ccc2c(c1C)NC(C(=O)O)C1CC=CC21 (stereo unspecified)	u	-17%	-21%	11µM*	u
COc1ccccc1NC(=O)c1ccc(N)cc1	2%	10%	2%	-12%	2%
Cc1cccc(N2NC(=O)/C(=C/c3ccc(-c4ccc(Cl)c(C(=O)O)c4)o3)C2=O)c1	u	-1%	-2%	7.1µM*	u
O=C(NCc1ccccc1)c1nc(-c2ccc(Cl)cc2)n2c1CCCCC2	0%	-4%	20µM*[quencher]	-3%	-5%
Cc1ccc(Cn2cc(CCC(=O)NCC(C)c3ccccc3)c3ccccc32)cc1 (stereo unspecified)	-9%	-3%	-2%	u	7%
CCSc1nn(CC(=O)Nc2ccc(C(=O)OC)cc2)c(N)c1S(=O)(=O)c1ccc(C)cc1	u	-2%	-2%	-2%	25µM*
CCN1C(=O)C(CC(=O)Nc2ccc(F)cc2)N(CCCN2CCN(c3ccc(F)cc3)CC2)C1=S (stereo unspecified)	13µM*[quencher]	-6%	-1%	u	u
O=C(Nc1sc2c(c1C(=O)Nc1cccc(Cl)c1)CCCC2)c1cccs1	-17%	-3%	3%	11µM*	u
CCC(CC)c1nnc(NC(=O)c2ccc(N3CCCCC3)c([N+](=O)[O-])c2)s1	13%	2%	2%	14%	8%
Cc1ccc(C2NC(=O)c3c(sc4c3CCN(C)C4)N2)o1 (stereo unspecified)	-5%	-9%	10%	u	-14%
CCC(=O)Nc1nc(C)c(-c2csc(Nc3ccccn3)n2)s1	u	-2%	-2%	14µM*	u
CC(=O)OC[C@@H]1O[C@@H](O/N=C2/C[C@@H](O)[C@@H](O)[C@@H]3[C@@H]4C(=O)N(c5cccc(Oc6ccccc6)c5)C(=O)[C@H]4CC[C@H]23)[C@H](OC(C)=O)[C@H](OC(C)=O)[C@@H]1OC(C)=O	-8%[11.6 µM]	-4%[11.2 µM]	0%[11.2 µM]	-7%[11.5 µM]	1%[11.6 µM]
COc1ccc(-c2csc(Nc3ncccc3C)n2)cc1	-2%	-18%	-2%	-7%	-4%
Cc1c(C(=O)c2no[n+]([O-])c2C(=O)c2cnn(C)c2C)cnn1C	-19%	-4%	0%	14µM*	u
Cc1ccc(C(=O)NC2(C(F)(F)F)N=C(c3ccccc3)N(C3CCCCC3)C2=O)cc1 (stereo unspecified)	-16%	1%	-13%	-4%	-11%
CC(C)N1CCC2(CC1)C(C#N)=C(N)NC(S)=C2C#N	u	18%	-5%	20µM*	u
Cc1ccc(CSc2nnc3c(n2)OC2(Nc4ccccc4-3)C(=O)Nc3ccc(F)cc32)cc1 (stereo unspecified)	u	-19%	1%	28µM*	u
Cc1ccc(C)c(N2CCN(C(=O)CN3CCSc4ccc(S(=O)(=O)N(C)C)cc43)CC2)c1	-24%	-5%	-1%	1%	u
CCN(C(=O)COC(=O)c1ccc(Cl)nc1)C1CCS(=O)(=O)C1 (stereo unspecified)	-4%	0%	0%	-3%	-3%
O=[N+]([O-])c1cc(Cl)ccc1N1CCN(c2ccccc2O)CC1	16µM*[quencher]	-4%	-3%	14µM*	15%
COc1ccc(OC)c(NC(=O)Nc2ccc(Cl)cc2)c1	14µM*[quencher]	-5%	-2%	u	21%
COc1cccc(-n2c(SCc3cc(=O)oc4cc(O)c(O)cc34)nc3ccccc3c2=O)c1	14µM*[quencher]	6%	-29%	25µM*	u
CC(CNC(=O)Cn1c(-c2cccs2)cc2ccccc21)c1ccccc1 (stereo unspecified)	-24%	1%	8%	-4%	-3%
O=[N+]([O-])c1ccc(N=Nc2c(Cl)cc(O)cc2Cl)cc1	8.9µM*[quencher]	1%	-9%	x	32µM*
COc1ccc(/C=C(/C#N)c2nc(-c3ccc(-c4ccccc4)cc3)cs2)cc1OC	-9%	u	u	u	u
CCOc1ccc(C2NC(=O)C(C#N)=C(S)N2c2cccc(C)c2)cc1OC (stereo unspecified)	-25%	0%	-1%	32µM*	u
